Screens (PubChem BioAssay)
In the library only some 3.4% were active in any assay of this set; here they are far more common.
GPR151 ag = activators of human GPR151, primary screen, cell-based, PathHunter beta-arrestin, luminescence. G-protein coupled receptor 151 (Homo sapiens), Q8TDV0. activation, % at 11.2 µM. actives 1% (n = 650,000). AID 1508602, 2020. PathHunter beta-arrestin GPR151 cells; in the data active means activation above about 4.9%;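 further: 0% = median of compound wells and 100% = cells with positive control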
Target sequence (Q8TDV0 whole entry, looked up): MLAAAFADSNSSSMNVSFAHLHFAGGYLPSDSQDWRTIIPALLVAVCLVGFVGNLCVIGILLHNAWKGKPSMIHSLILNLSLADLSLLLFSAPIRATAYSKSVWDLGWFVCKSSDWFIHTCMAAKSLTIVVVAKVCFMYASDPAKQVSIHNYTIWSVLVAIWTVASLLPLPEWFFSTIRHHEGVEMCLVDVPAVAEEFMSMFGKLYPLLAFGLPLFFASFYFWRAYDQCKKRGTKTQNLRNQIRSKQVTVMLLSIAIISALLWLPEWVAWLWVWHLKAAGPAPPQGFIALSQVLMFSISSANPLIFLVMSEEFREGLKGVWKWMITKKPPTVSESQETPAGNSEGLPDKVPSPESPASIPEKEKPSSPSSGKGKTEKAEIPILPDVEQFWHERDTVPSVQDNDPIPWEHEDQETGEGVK
FBW7 act = FBW7 E3 ligase activators, primary screen, biochemical, AlphaScreen, human; F-box/WD repeat-containing protein 7 (Homo sapiens), Q969H0; AlphaScreen FBW7–phospho-cyclin E peptide binding, activator screen; normalized activity (activation), % at 26.1 µM; actives 0.13% (n = 650,000); AID 1259310, 2017; in the data active means normalized activity above about 1.9%;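 further: purified mutant Fbw7 with reduced substrate affinity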
MITF primary = MITF inhibitors, primary screen, biochemical, AlphaScreen, human | Microphthalmia-associated transcription factor (Homo sapiens), O75030 | AlphaScreen MITF homodimerization, bead proximity signal | inhibition, % at 2.6 µM | actives 0.91% (n = 650,000) | AID 1259374, 2018; in the data active means inhibition above about 50%;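 further: 0% = vehicle wells with protein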
TEAD-YAP inh = TEAD-YAP interaction inhibition, primary screen, TEAD-YAP interaction inhibitor project, luminescence, HEK-TIYL cells; TEAD-Gal4/YAP UAS-luciferase luminescence; inhibition, % at 9.12 µM; actives 1.4% (n = 640,000); in the data active means inhibition above about 32%;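 further: 0% = median of test compound wells and 100% = reference inhibitor wells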
* hit, by the source's call.

SMILES	GPR151 ag	FBW7 act	MITF primary	TEAD-YAP inh
Cc1ccc(NS(=O)(=O)c2cn(C)c(=O)n(C)c2=O)cc1C	1.6	0.0	-4.6	-3.4
CCCCS(=O)(=O)/C=C\C=C\S(=O)(=O)CCCC	1.0	-0.1	-0.5	89.8*
Cc1cccc2c1N(C)/C(=C/c1cccc[n+]1C)C=C2	1.8	0.0	-2.7	9.3
CCOc1ccccc1OCC(=O)N/N=C/c1cc(C)ccc1O	-0.1	-1.6	-14.1	61.0*
CC(=O)Nc1ccccc1OCC(=O)c1cc(C)n(CCc2ccc(F)cc2)c1C	2.1	0.0	14.3	60.6*
Cc1nc(C)c(CC(=O)Nc2nc3c(s2)CCCC3)s1	0.0	0.0	3.7	40.4*
CCOC(=O)c1sc(NC(=O)Nc2ccc(Cl)c(Cl)c2)nc1C	1.2	0.1	-5.5	-2.0
O=C(/C=C/c1ccccc1)OCCN1CCOCC1	0.4	0.6	9.1	-0.3
CCN1CCN(CCCOc2ccc(OC)cc2)CC1	0.7	-0.1	28.5	-3.0
COc1cc(OC)cc(C(=O)N2CCN(Cc3cc(OC)c(OC)cc3OC)CC2)c1	3.4	0.1	48.8	-1.9
COc1ccc(/C=N/NC(=O)c2cccnc2)cc1CN1CCN(c2ccc(F)cc2)CC1	-0.1	0.0	8.1	2.9
CC(C)NC(=O)NC(=O)COc1ccccc1C#N	-0.8	0.0	-4.8	-34.5
CCOc1ccc(C2C(C(=O)OC3CCCCC3)=C(C)NC3=C2C(=O)CCC3)cc1OC (centres undefined)	1.3	0.0	-7.4	3.8
Cn1c(=O)oc2cc(S(=O)(=O)NCCN3CCN(c4ccccc4F)CC3)ccc21	0.4	0.3	14.1	1.4
Fc1ccc(Nc2nc3nonc3nc2Nc2ccc(F)cc2)cc1	0.2	-0.1	-4.3	61.3*
COc1ccc(-c2csc(NC(=O)c3ccc(S(=O)(=O)N4CCOCC4)cc3)n2)c(OC)c1	0.1	0.1	-12.1	41.3*
O=C(Nc1ccc(Oc2ccccc2)cc1)c1ccc(F)c([N+](=O)[O-])c1	-0.2	-0.2	10.7	56.8*
COc1c(O)cc2c(c1O)[C@@H]1O[C@H](CO)[C@@H](O)[C@H](O)[C@H]1OC2=O	-1.8	-0.2	4.2	-6.7
O=C(NCCc1ccccc1)C(=O)Nc1cccc(C(F)(F)F)c1	-0.5	0.1	3.1	-2.4
COC(=O)c1ccccc1Sc1c(-c2ccccc2)nc2ncccn12	0.8	0.0	6.7	45.2*
CCc1nc2nc(C)cc(N3CCN(c4ccccc4OC)CC3)n2n1	-1.1	-0.1	-4.6	33.9*
CCOc1ccc(-n2nc(C(=O)NC(C)C)c3ccccc3c2=O)cc1	-1.6	-0.1	9.9	-3.6
CCOc1ccc(NC(=O)CN2C(=O)/C(=C3\SC(N4CCOCC4)=NC3=O)c3ccccc32)cc1	-0.6	8.4*	18.6	0.1
CC(C)Oc1ccc(C(=O)Nc2nc(-c3ccc(F)cc3F)cs2)cc1	-0.5	0.2	-10.2	37.6*
CCc1nnc2n1N=C(c1ccc3c(c1)OCCO3)CS2	0.3	0.1	11.8	51.0*
SMILES	GPR151 ag	FBW7 act	MITF primary	TEAD-YAP inh
O=C(CSc1ccc2nnc(-c3cccnc3)n2n1)N1CCCCCC1	-1.2	0.3	10.3	2.5
O=C(C1CC1)N1CCc2cc(Br)cc(S(=O)(=O)Nc3cccc(F)c3)c21	1.0	0.0	10.8	42.4*
CCN(CC)CCCNC(=O)c1cc([N+](=O)[O-])ccc1Cl	1.3	0.0	13.8	-2.3
CC1=CC(=C(C#N)C#N)C=C(C)N1CCN1CCN(C(=O)Nc2ccc(F)cc2)CC1	0.5	-0.2	-3.2	4.8
COc1cc(C(=O)n2cnc3ccccc32)cc(OC)c1OC	1.6	0.1	1.8	1.6
COc1ccc(-n2nc3c(c2NC(=O)c2cc([N+](=O)[O-])ccc2Cl)CS(=O)(=O)C3)cc1	-0.9	0.0	9.3	72.6*
CCCn1cc(-c2ccnc(Nc3ccc(-n4cnc(C)n4)cc3)c2)c(-c2ccc(F)cc2)n1	0.9	0.4	29.2	-7.2
COC(=O)CCC(=O)Nc1ccc(-c2nc3ccc(C)cc3s2)cc1	-1.8	-0.1	-1.1	72.4*
Cn1cc(CNc2nncc(-c3ccc4ccccc4c3)n2)cn1	-1.1	0.1	8.7	33.6*
COc1ccc(C2C(C(=O)c3cccs3)=C(O)C(=O)N2CCc2ccccc2)cc1 (centres undefined)	0.0	0.0	2.1	8.0
O=C(c1cc(-c2cccs2)n(CC(=O)N2CCCc3ccccc32)n1)N1CCOCC1	-0.2	-0.1	-5.1	50.7*
COc1cccc(C(=O)NN2C(=S)N(c3ccccc3)C(=O)C2CC(N)=O)c1 (centres undefined)	-0.7	0.2	5.8	-26.5
COc1ccc(-c2csc(N3N=C(C)C(N=Nc4ccc(C(N)=O)cc4)C3=O)n2)cc1 (centres undefined)	-0.5	-0.1	-0.3	0.1
O=C(Cn1nnc(-c2ccccc2)n1)N/N=C/c1ccc(O)c(O)c1O	1.5	-1.3	65.6*	7.9
O=C1CC(c2ccc3c(c2)OCO3)Sc2nc3ccccc3n21 (centres undefined)	-0.5	0.0	-2.6	75.7*
COc1ccc2ccc(OC)c(/C=C3/NC(=O)N(c4ccccc4)C3=O)c2c1	-0.8	-0.1	-3.7	2.3
CC(C)CC[n+]1ccccc1/C=C/c1ccc(N(C)C)cc1	1.2	-0.2	6.3	91.3*
Brc1cc2c(cc1Br)OCCOCCOCCOCCO2	0.0	0.0	9.0	-6.4
O=C1C(=O)c2cc([N+](=O)[O-])ccc2-c2ccc([N+](=O)[O-])cc21	1.1	-0.6	15.3	53.5*
COc1cccc2cc(C(=O)NCCCN3CCOCC3)c(=O)oc12	-0.2	0.1	11.7	10.7
CCC(C)c1ccccc1OCCNCCOC (centres undefined)	-2.4	-0.1	46.3	-1.6
Cc1csc(N/N=C\c2ccccn2)n1	-6.9	-2.0	16.1	78.7*
COc1cc2nc(Oc3ccccc3)nc(Nc3ccccc3)c2cc1OC	0.5	0.0	0.8	37.6*
COc1cc(/C=N/NC(=S)NCCN2CCOCC2)ccc1OC(=O)c1ccco1	0.2	-0.1	5.9	4.6
O=[N+]([O-])c1ccc(N2CCN(Cc3ccccc3[N+](=O)[O-])CC2)cc1	1.2	-0.6	8.6	27.3
SMILES	GPR151 ag	FBW7 act	MITF primary	TEAD-YAP inh
Cn1c(Nc2nc(NC3CC3)c3ncn(-c4ccccc4)c3n2)nc2ccccc21	-0.1	-0.2	13.4	46.5*
CC(=O)Nc1cccc(Nc2nc3ccccc3n3nnnc23)c1	-0.5	0.0	9.4	-13.6
Cc1ccnc2nc(C(=O)Nc3nc(-c4cccs4)cs3)nn12	-0.5	-0.3	14.5	-17.4
Cc1cc(N2CCCCC2)nc(NCCNS(=O)(=O)Cc2ccccc2)n1	-0.6	-0.2	4.4	55.5*
CCc1ccc(Nc2nnc(-c3cc4ccc(O)cc4oc3=O)s2)cc1	1.7	0.3	-1.2	34.3*
Cc1ccc(N2C(=O)CC(Sc3nc(C)cc(C)n3)C2=O)cc1 (centres undefined)	1.4	0.1	-6.0	19.5
